Screening data (PubChem BioAssay)
Sampled rows, rich in hits. Any-hit rate of the full collection: about 21%.
CHX counter: Cycloheximide Counterscreen for Small Molecule Inhibitors of Shiga Toxin; cell reporter, cycloheximide protein synthesis inhibition counterscreen; max response, %; actives 12% (n = 300,000); in the data active = max response mostly above about 13%, no sharp cut-off; inactive = mostly below about 14%; also: read at 38.3 µM for the half of the compounds with a filed dose; 0% is about no effect
Pf growth 48h: Primary qHTS for delayed death inhibitors of the malarial parasite plastid, 48 hour incubation; actives 5.9% (n = 310,000); AID 504832, 2011; P. falciparum luciferase growth in erythrocytes, 48 h; Potency, µM (top dose mostly 28.7 µM), without a hit: top-dose activity change, negative = inhibition, actives largely listed as inhibitors; also: potency is read from the fitted curve at half-maximal effect; % is scaled to controls: 0 for no effect and ±100 for the full control effect
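Firefly luciferase activity from engineered P. falciparum reports growth; inhibitors lower the luminescent signal. Cultures contained 2% hematocrit erythrocytes at 0.1% final parasitemia.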
Pf growth 96h: Primary qHTS for delayed death inhibitors of the malarial parasite plastid, 96 hour incubation; P. falciparum luciferase reporter growth, 96 h; Potency, µM (doses to about 28.7 µM), without a hit: at the top dose activity change, negative = inhibition, usual class: inhibitors; actives 6.9% (n = 320,000); also: potency is read from the fitted curve at half-maximal effect; % is scaled to controls: 0 for no effect and ±100 for the full control effect
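Readout is luminescence from an integrated firefly luciferase in P. falciparum. Red cells, 2% hematocrit and 0.05% parasitemia final, were cultured with compound through two parasite generations (96 hours) at 37 C, 5% CO2.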
Giardia FBPA inh: qHTS Assay for Inhibitors of Fructose-1,6-bisphosphate Aldolase from Giardia Lamblia. A8B2U2. purified Giardia FBPA. Potency, µM (titrated, usually from 59.6 µM), inactives show at the highest dose activity, negative = inhibition, usual class: inhibitors. actives 0.71% (n = 290,000). AID 2451, 2010; also: potency is read from the fitted curve at half-maximal effect; % is scaled to controls: 0 for no effect and ±100 for the full control effect; nearly all actives have a fitted effect of over 55% in size
Target sequence (A8B2U2 whole entry, looked up): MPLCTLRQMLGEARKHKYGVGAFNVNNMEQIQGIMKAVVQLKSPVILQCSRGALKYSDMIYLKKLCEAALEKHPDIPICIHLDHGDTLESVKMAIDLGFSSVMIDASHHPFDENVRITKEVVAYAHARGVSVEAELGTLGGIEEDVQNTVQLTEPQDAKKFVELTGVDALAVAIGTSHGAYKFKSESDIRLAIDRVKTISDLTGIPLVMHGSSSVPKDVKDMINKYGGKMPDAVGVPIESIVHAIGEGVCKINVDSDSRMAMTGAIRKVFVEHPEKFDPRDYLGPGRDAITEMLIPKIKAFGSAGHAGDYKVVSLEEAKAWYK
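Giardia FBPA (40 nM reagent) was preincubated 10 min at RT with compound (up to 57.5 uM final), then substrate plus GAPDH/TPI/NAD/arsenate coupling system with diaphorase/resazurin was added; resorufin fluorescence (525/598 nm) was read after 20 min.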
Shiga toxin inh: A qHTS for Small Molecule Inhibitors of Shiga Toxin; actives 9.2% (n = 290,000); inhibition, % at 38.7 µM; Vero cells, Shiga toxin protein synthesis inhibition reporter; AID 2315, 2010; in the data active = inhibition mostly above about 28%, no sharp cut-off; inactive = mostly below about 43%; also: 0% is about no effect
NS1 function inh: qHTS Assay for Inhibitors of Influenza NS1 Protein Function | Potency, µM (top dose mostly 46.1 µM), without a hit: at the top dose activity, positive = more growth | actives 0.4% (n = 270,000); calls by dose curve; also: potency is read from the fitted curve at half-maximal effect; actives are rising curves; nearly all actives have a fitted effect of over 50% in size
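Compounds were scored for reversing the slow growth caused by influenza A NS1 in S. cerevisiae, measured by optical density at 600 nm. Assay medium contained 2% galactose at pH 6.0; NS1-free yeast of the same strain were the positive control.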
Starred values were filed as active, the others as inactive; ? = inconclusive; . = no result shown; [ ] = remark or other dose. Unless noted, calls follow the shape of the dose curve; as a rule, active = well fitted curve in the direction sought with a large enough effect; inconclusive = small, poorly fitted or top-dose-only effect, or another doubt; inactive = no such curve, though single readings can be large; an effect the other way counts as inactive or inconclusive.

SMILES | CHX counter | Pf growth 48h | Pf growth 96h | Giardia FBPA inh | Shiga toxin inh | NS1 function inh
CCCNC(=O)OC[C@H]1O[C@@H](CCO/N=C2/[C@H]3O[C@@H]3[C@@H](O)[C@H]3[C@H]2CCn2c(=O)n(-c4ccccc4)c(=O)n23)C=C[C@@H]1Oc1ccc(OC)cc1 | . | . | . | 1.3%[12.9 µM] | . | .
O=C(OC(c1ccccc1)c1nccc2ccccc12)c1cc([N+](=O)[O-])cc([N+](=O)[O-])c1 (centres undefined) | -6.0 | -14.5% | 10.4µM* | -6.8% | -5.5 | 6.6%
COc1ccc(-c2nc(SC(CC(=O)NCCN3CCOCC3)c3cccs3)n[nH]2)cc1 (centres undefined) | -3.2 | ? | -20.6% | 1.6% | 11.2 | .
Cc1ccc(C(=O)OCC(=O)NCc2ccc(Cl)cc2Cl)o1 | . | -14.0% | -23.7% | . | . | .
CN(c1ccc(C(=O)Nc2ccc(CC#N)cc2)cc1)S(C)(=O)=O | 18.8 | 31.6% | 70.0% | -0.1% | 57.7* | .
CC1Sc2ccc(S(=O)(=O)CCC(=O)NC(C)c3ccccc3)cc2NC1=O (centres undefined) | -1.5 | -7.5% | 2.5% | -8.9% | -3.8 | -4.4%
CN(CCOc1ccc(C[C@H](Nc2ccccc2C(=O)c2ccccc2)C(=O)O)cc1)c1ccccn1 | . | . | . | 20.6% | . | -3.1%
COC(=O)[C@@]12CCCN1[C@H](c1ccc(-c3cccc(Cl)c3)c(OC)c1)[C@H]1C(=O)N(C)C(=O)[C@H]12 | . | 2.33µM* | 0.329µM* | . | . | .
COC(=O)[C@@H]1C=C[C@H](C)[C@H](CCOc2ccccc2)O1 | . | . | . | 6.9% | . | .
C[C@H]1CN=C(Nc2ccccc2)N1CCC1CCCC1 | -2.0 | 0.4% | 0.2% | 15.4% | -3.7 | -13.9%
Oc1ccc(Cl)cc1CNc1ccc(Br)cn1 | 45.2* | ? | -2.8% | -14.0% | 110.6* | -38.9%
Cc1ccc(-c2nn(CC(=O)N3CCOCC3)c(=O)c3ccccc23)cc1S(=O)(=O)N(C)C | -2.9 | ? | -25.8% | 0.2% | -7.0 | -4.8%
OC(C[n+]1ccccc1)c1ccccc1 (centres undefined) | -1.1 | ? | 0.657µM* | 6.1% | -3.6 | 1.0%
OC(CNCC#Cc1ccccc1)c1ccccc1 (centres undefined) | -1.4 | ? | -24.3% | 1.0% | 23.4 | 7.1%
CCc1ccc(NC(=O)NCCN2CCN(c3ccc(OC)cc3)CC2)cc1 | -4.1 | -1.2%[0.00184 µM] | 13.1µM* | -9.0% | -8.9 | 2.7%
CC(=O)c1sc(-c2ccc(F)cc2F)nc1C | 6.9 | 33.0% | 17.0% | -0.7% | 21.5 | 0.3%
Cc1cc(N=Cc2c(CO)cnc(C)c2O)c(N=Cc2c(CO)cnc(C)c2O)cc1C.[Zn] | . | . | . | . | . | -2.8%
COc1ccc(OCc2nnc(SCC(N)=O)n2-c2ccccc2OC)cc1 | -4.8 | -10.0% | . | -0.8% | -5.4 | -17.1%
CCN(CCCNC(=O)Cn1ncc2c([nH]c3ccc(C)cc32)c1=O)c1cccc(C)c1 | 5.4 | 45.8% | 21.5% | -1.2% | -5.2 | 8.6%
CC(C)(C)c1cc2c(O)c(c1)Cc1cc(C(C)(C)C)cc(c1O)Cc1cc(C(C)(C)C)cc(c1O)Cc1cc(C(C)(C)C)cc(c1O)Cc1cc(C(C)(C)C)cc(c1O)Cc1cc(C(C)(C)C)cc(c1O)Cc1cc(C(C)(C)C)cc(c1O)Cc1cc(C(C)(C)C)cc(c1O)C2 | . | . | . | . | . | -9.3%
COc1ccc(-c2cc(C)no2)cc1S(=O)(=O)N1CCOc2ccc(Cl)cc21 | -4.1 | ? | 10.4µM* | -3.9% | 2.9 | 14.8%
CC12CCC(=O)N1C(C(=O)NCCc1ccc(S(N)(=O)=O)cc1)CS2 (centres undefined) | -1.8 | -16.1% | ? | . | -20.9 | 6.7%
